Assay results taken from publication PMC7862700, “An all-to-all approach to the identification of sequence-specific readers for epigenetic DNA modifications on cytosine”.

Tests used:
Assay in all cases: DAPPL (digital affinity profiling via proximity ligation, sequencing); 10 mM Tris-HCl pH 7.5, 50 mM NaCl, 1 mM DTT, 4% glycerol, room temperature, 30 min; GST-TFs on glutathione beads, 16-mer random dsDNA library, 0.1% formaldehyde crosslink after washing; high values mean tight binding
FEV = target: T1, FEV (Homo sapiens, UniProt Q99581 1-238); conditions: protein: recombinant; tags: N-terminal GST; dsDNA, one strand shown
T1 sequence: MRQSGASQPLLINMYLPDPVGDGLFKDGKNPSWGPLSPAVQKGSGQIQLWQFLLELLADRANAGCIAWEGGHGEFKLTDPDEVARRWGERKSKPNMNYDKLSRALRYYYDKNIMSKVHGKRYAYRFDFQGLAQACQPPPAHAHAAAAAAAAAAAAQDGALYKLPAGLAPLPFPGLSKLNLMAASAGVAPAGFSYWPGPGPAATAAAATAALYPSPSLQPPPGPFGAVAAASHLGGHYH
Outline: (§1)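 Binding signal is each hexamer's read frequency for a factor divided by its frequency in the tag-only sample. The factors were GST-fused human transcription factors from yeast, captured on glutathione beads, DNA-barcoded and pooled with that sample. Pools were incubated with 200 nmole of a random double-stranded 16-mer DNA library in Tris/NaCl/DTT/glycerol buffer at room temperature for 30 min, then washed, crosslinked with 0.1% formaldehyde, proximity-ligated with BsaI/T4 ligase (1 h, 37 °C), PCR-amplified and sequenced on an Illumina NextSeq500.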

ETV5 = ETV5 (Homo sapiens, UniProt P41161 1-510); conditions: protein: recombinant; tags: N-terminal GST; dsDNA, one strand shown
Outline: as §1

HSF1 = HSF1 (Homo sapiens, UniProt Q00613 1-529); conditions: protein: recombinant; tags: N-terminal GST; chain copies: 3; dsDNA, one strand shown
Outline: as §1

SPIC = target: T2, SPIC (Homo sapiens, UniProt Q8N5J4 1-248); conditions: protein: recombinant; tags: N-terminal GST; dsDNA, one strand shown
T2 sequence: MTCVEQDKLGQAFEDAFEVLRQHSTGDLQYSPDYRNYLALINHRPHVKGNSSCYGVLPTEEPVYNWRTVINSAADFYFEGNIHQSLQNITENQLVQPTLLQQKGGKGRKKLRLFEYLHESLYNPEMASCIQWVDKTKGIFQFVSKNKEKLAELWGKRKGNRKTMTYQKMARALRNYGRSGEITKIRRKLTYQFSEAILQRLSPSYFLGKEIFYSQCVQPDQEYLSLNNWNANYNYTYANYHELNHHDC
Outline: as §1

ELF4 = ELF4 (Homo sapiens, UniProt Q99607 1-663); conditions: protein: recombinant; tags: N-terminal GST; dsDNA, one strand shown
Outline: as §1

ELK4 = target: T3, ELK4 (Homo sapiens, UniProt P28324-2 1-405); conditions: protein: recombinant; tags: N-terminal GST; dsDNA, one strand shown
T3 sequence: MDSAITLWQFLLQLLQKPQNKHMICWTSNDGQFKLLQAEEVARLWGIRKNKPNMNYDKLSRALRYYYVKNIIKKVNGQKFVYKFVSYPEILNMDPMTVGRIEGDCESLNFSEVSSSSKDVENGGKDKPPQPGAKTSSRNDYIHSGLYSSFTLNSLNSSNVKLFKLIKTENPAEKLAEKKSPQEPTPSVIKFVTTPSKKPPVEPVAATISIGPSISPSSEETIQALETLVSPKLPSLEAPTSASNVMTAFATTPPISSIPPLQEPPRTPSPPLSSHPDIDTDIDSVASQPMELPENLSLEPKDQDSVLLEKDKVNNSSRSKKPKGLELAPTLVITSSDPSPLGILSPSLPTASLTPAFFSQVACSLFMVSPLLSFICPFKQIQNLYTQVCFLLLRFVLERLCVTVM
Outline: as §1

ETV2 = target: T4, ETV2 (Homo sapiens, UniProt O00321 1-342); conditions: protein: recombinant; tags: N-terminal GST; dsDNA, one strand shown
T4 sequence: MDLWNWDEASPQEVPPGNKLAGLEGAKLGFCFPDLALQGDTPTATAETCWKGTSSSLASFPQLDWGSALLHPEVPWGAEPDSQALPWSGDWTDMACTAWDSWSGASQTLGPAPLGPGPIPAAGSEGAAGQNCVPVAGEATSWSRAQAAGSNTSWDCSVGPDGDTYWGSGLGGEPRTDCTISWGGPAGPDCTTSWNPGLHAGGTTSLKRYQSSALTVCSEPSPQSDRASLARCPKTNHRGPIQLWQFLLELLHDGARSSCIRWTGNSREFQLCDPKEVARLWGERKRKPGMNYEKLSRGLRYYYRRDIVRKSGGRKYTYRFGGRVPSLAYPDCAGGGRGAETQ
Outline: as §1

ELF3 = target: T5, ELF3 (Homo sapiens, UniProt P78545 1-371); conditions: protein: recombinant; tags: N-terminal GST; dsDNA, one strand shown
T5 sequence: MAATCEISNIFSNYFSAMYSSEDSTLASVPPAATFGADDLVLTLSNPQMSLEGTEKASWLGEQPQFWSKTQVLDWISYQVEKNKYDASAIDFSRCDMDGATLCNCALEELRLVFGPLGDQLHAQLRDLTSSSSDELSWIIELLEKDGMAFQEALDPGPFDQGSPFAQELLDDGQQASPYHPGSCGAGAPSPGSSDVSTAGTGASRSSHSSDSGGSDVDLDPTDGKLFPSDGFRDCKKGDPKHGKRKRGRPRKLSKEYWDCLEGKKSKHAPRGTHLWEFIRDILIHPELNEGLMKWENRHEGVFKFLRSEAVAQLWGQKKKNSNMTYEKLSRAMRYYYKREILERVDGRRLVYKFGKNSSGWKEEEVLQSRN
Outline: as §1

CRX = CRX (Homo sapiens, UniProt O43186 1-299); conditions: protein: recombinant; tags: N-terminal GST; dsDNA, one strand shown
Outline: as §1

ETV1 = ETV1 (Homo sapiens, UniProt P50549 1-477); conditions: protein: recombinant; tags: N-terminal GST; dsDNA, one strand shown
Outline: as §1

ERF = target: T6, ERF (Homo sapiens, UniProt P50548 1-548); conditions: protein: recombinant; tags: N-terminal GST; dsDNA, one strand shown
T6 sequence: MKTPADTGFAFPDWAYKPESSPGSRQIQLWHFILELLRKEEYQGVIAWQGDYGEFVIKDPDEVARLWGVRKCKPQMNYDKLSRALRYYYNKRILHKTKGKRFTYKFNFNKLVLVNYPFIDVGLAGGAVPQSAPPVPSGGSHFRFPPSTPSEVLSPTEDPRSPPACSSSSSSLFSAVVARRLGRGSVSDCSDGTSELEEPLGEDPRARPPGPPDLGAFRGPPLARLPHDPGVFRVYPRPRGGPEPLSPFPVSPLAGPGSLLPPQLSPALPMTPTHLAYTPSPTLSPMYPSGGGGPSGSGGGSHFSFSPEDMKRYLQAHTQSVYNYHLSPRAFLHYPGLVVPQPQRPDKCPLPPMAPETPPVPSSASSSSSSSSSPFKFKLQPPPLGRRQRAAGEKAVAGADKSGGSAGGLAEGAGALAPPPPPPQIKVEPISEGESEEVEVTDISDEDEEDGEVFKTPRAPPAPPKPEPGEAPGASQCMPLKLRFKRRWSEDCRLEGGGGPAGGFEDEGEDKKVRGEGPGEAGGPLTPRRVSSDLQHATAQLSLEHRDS
Outline: as §1

ETV3L = target: T7, ETV3L (Homo sapiens, UniProt Q6ZN32 1-361); conditions: protein: recombinant; tags: N-terminal GST; dsDNA, one strand shown
T7 sequence: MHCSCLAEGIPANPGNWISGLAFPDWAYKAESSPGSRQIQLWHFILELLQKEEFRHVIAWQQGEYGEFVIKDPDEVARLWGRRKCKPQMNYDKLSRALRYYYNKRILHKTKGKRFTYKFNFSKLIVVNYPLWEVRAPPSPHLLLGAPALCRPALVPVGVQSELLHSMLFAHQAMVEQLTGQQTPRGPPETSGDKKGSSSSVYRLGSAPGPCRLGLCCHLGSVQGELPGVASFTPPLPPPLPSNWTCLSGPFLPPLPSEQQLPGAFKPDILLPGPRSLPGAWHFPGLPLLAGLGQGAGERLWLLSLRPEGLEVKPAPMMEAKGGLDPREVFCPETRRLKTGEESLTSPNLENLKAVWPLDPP
Outline: as §1

ETS2 = target: T8, ETS2 (Homo sapiens, UniProt P15036 1-469); conditions: protein: recombinant; tags: N-terminal GST; dsDNA, one strand shown
T8 sequence: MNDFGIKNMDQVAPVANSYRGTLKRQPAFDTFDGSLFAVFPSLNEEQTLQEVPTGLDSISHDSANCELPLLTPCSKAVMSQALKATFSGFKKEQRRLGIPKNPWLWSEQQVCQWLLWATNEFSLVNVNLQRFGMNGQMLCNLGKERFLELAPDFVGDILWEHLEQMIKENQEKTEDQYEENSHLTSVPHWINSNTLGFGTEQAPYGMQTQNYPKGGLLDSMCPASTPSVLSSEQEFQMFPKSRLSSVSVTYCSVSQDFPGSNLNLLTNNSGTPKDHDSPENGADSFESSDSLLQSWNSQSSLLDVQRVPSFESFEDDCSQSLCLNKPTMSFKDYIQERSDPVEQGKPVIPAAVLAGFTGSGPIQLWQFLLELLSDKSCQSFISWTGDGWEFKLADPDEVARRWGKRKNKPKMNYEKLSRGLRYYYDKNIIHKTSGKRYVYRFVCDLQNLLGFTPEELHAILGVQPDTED
Outline: as §1

SPDEF = target: T9, SPDEF (Homo sapiens, UniProt O95238 1-335); conditions: protein: recombinant; tags: N-terminal GST; dsDNA, one strand shown
T9 sequence: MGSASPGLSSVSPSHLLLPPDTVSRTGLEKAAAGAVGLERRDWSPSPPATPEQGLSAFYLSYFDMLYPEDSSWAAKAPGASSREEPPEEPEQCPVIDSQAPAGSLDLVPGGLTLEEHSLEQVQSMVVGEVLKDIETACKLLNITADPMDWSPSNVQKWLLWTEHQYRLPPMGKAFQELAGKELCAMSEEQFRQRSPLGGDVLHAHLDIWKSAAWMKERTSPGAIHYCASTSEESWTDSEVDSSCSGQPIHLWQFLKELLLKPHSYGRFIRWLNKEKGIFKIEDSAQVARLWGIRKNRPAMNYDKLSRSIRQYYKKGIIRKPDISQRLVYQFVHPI
Outline: as §1

ETV7 = target: T10, ETV7 (Homo sapiens, UniProt Q9Y603 1-341); conditions: protein: recombinant; tags: N-terminal GST; dsDNA, one strand shown
T10 sequence: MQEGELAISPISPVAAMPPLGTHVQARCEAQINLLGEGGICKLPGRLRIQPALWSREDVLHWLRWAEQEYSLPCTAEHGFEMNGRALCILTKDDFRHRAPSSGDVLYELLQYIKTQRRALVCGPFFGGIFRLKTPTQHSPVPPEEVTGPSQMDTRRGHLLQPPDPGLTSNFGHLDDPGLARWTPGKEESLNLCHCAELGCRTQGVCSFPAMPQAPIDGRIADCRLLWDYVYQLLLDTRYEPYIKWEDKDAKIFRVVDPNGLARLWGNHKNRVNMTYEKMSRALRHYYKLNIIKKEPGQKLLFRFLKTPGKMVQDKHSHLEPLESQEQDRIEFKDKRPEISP
Outline: as §1

ELF5 = target: T11, ELF5 (Homo sapiens, UniProt Q9UKW6-2 1-255); conditions: protein: recombinant; tags: N-terminal GST; dsDNA, one strand shown
T11 sequence: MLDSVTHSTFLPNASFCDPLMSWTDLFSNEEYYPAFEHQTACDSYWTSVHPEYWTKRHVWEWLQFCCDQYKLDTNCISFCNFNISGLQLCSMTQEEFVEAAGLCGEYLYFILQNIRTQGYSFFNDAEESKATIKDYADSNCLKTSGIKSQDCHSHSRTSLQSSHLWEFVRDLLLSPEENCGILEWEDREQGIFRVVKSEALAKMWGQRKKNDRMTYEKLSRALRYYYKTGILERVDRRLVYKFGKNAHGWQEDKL
Outline: as §1

ETV3 = target: T12, ETV3 (Homo sapiens, UniProt P41162-2 1-143); conditions: protein: recombinant; tags: N-terminal GST; dsDNA, one strand shown
T12 sequence: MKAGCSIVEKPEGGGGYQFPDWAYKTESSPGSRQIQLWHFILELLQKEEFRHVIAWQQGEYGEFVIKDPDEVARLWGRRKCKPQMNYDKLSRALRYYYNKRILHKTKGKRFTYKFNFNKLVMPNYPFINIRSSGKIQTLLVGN
Outline: as §1

ETV6 = ETV6 (Homo sapiens, UniProt P41212 1-452); conditions: protein: recombinant; tags: N-terminal GST; dsDNA, one strand shown
Outline: as §1

Chain of CRX (O43186 whole entry): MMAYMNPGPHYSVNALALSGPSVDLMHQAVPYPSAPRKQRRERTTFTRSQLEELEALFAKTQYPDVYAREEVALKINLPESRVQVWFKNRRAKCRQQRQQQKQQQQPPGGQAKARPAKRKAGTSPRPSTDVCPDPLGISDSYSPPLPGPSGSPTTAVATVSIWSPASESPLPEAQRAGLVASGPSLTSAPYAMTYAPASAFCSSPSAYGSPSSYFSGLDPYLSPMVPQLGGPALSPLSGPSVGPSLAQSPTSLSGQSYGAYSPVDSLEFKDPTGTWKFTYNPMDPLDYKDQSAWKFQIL
Chain of ETV1 (P50549 whole entry): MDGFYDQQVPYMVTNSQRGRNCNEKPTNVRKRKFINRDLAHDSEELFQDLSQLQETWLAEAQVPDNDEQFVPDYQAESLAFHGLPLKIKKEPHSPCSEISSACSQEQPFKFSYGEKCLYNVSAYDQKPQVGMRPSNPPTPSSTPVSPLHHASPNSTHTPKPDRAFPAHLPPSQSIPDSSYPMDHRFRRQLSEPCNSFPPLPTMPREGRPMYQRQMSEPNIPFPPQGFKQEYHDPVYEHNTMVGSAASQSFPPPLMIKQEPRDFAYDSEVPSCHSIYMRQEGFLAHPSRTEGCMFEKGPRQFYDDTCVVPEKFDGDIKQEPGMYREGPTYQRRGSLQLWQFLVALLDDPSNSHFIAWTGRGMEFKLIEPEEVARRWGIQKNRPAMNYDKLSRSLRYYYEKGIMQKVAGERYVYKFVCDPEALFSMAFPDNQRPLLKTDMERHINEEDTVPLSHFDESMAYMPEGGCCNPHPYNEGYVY
Chain of ETV6 (P41212 whole entry): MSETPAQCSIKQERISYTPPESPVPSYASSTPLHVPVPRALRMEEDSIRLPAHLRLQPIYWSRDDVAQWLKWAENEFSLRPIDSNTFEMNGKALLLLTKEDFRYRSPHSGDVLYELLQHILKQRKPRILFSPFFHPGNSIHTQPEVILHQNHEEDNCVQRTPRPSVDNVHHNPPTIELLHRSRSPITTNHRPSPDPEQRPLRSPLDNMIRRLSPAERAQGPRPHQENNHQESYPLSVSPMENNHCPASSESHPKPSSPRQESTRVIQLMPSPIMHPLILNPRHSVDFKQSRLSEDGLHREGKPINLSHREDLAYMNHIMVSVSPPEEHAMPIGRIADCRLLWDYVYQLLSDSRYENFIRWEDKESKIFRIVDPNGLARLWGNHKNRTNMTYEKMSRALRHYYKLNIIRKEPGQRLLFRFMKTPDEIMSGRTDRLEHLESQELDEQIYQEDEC
Chain of ELF4 (Q99607 whole entry): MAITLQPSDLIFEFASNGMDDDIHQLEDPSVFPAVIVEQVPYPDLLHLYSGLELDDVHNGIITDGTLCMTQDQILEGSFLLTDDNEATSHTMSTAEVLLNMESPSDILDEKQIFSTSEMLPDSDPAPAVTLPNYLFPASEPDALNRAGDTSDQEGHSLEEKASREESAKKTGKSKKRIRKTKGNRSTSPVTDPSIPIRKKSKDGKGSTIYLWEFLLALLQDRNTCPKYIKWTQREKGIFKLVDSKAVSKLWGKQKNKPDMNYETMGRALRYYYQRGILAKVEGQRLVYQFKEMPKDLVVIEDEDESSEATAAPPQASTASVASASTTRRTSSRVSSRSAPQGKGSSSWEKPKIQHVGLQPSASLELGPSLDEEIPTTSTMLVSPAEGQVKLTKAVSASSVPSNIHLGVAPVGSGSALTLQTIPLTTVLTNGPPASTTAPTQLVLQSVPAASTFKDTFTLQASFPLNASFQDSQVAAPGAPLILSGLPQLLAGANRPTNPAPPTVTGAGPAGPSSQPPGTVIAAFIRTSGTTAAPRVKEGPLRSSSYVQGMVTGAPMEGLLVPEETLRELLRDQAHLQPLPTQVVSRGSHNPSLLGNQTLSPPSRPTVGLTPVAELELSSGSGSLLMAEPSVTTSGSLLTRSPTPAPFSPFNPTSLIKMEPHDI
Chain of ETV5 (P41161 whole entry): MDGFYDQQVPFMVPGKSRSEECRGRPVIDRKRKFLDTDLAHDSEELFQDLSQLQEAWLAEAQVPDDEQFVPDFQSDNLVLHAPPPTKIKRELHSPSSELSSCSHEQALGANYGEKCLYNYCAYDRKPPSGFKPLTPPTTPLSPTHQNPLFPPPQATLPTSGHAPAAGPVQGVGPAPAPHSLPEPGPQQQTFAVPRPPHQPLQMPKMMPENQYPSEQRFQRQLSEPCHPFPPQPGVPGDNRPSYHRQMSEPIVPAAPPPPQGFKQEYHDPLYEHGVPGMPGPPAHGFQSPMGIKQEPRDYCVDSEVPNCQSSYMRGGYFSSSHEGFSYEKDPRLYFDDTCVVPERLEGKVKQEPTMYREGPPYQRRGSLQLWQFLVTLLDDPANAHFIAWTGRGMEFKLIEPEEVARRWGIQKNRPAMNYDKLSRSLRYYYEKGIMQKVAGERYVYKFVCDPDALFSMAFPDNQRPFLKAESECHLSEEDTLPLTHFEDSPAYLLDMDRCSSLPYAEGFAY
Chain of HSF1 (Q00613 whole entry): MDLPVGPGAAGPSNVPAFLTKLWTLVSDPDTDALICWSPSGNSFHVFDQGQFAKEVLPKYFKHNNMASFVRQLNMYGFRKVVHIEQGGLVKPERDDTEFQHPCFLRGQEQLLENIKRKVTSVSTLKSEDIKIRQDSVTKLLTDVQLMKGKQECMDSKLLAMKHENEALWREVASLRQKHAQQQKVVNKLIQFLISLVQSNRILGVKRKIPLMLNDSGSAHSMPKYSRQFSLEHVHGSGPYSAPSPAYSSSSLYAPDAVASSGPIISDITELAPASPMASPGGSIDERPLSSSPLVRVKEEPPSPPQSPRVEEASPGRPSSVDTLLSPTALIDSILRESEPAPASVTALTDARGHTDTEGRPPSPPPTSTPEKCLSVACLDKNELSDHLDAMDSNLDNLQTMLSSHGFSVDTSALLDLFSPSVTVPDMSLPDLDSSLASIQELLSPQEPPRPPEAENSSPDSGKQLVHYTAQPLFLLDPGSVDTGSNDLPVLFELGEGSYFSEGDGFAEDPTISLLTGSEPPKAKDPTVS

With AACTCT the binding signal (FEV) was 1.31 fold enrichment (6-mer frequency, TF over GST control), the binding signal (ETV5) was 1.36 fold enrichment (6-mer frequency, TF over GST control) and the binding signal (HSF1) was 1.4 fold enrichment (6-mer frequency, TF over GST control). For the same sequence, the binding signal (SPIC) was 1.6 fold enrichment (6-mer frequency, TF over GST control), the binding signal (ELF4) was 1.36 fold enrichment (6-mer frequency, TF over GST control) and the binding signal (ELK4) was 1.24 fold enrichment (6-mer frequency, TF over GST control). The binding signal (ETV2) was 1.24 fold enrichment (6-mer frequency, TF over GST control), the binding signal (ELF3) was 1.44 fold enrichment (6-mer frequency, TF over GST control) and the binding signal (CRX) was 1.37 fold enrichment (6-mer frequency, TF over GST control). For the same sequence, the binding signal (ETV1) was 1.36 fold enrichment (6-mer frequency, TF over GST control), the binding signal (ERF) was 1.33 fold enrichment (6-mer frequency, TF over GST control) and the binding signal (ETV3L) was 1.27 fold enrichment (6-mer frequency, TF over GST control). For the same sequence, the binding signal (ETS2) was 1.32 fold enrichment (6-mer frequency, TF over GST control), the binding signal (SPDEF) was 1.35 fold enrichment (6-mer frequency, TF over GST control) and the binding signal (ETV7) was 1.24 fold enrichment (6-mer frequency, TF over GST control). The binding signal (ELF5) was 1.35 fold enrichment (6-mer frequency, TF over GST control), the binding signal (ETV3) was 1.34 fold enrichment (6-mer frequency, TF over GST control) and the binding signal (ETV6) was 1.33 fold enrichment (6-mer frequency, TF over GST control).
